Most compounds without a hit are left out; they make up all but 2.2% or so of the library.
GLP-1R agonist = agonists of human GLP-1 receptor; P43220; HEK293 GLP-1R CRE-luciferase, luminescence, 4-6 h; cells express a hypersensitive GLP-1R form; AID 624172; 380,000 compounds, 0.007% hits; Potency, µM (series often up to 45.6 µM), inactives show at the highest dose activation, usual class: activators; note: potency is the fitted concentration of half-maximal effect; % of control where 0% means no effect
Target sequence (P43220 whole entry, looked up): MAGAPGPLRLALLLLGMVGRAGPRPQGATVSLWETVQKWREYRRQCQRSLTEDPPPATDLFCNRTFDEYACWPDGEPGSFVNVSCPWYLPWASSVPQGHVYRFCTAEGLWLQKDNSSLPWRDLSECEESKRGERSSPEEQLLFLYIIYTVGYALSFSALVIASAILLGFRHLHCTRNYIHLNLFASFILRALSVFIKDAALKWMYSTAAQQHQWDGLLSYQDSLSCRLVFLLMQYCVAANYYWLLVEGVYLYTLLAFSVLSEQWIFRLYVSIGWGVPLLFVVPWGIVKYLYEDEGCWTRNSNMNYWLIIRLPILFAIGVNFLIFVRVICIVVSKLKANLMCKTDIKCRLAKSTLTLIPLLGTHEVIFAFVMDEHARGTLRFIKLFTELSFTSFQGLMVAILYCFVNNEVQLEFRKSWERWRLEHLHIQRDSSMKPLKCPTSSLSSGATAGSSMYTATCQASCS
CCT modulator = cytosolic chaperonin activity modulation. purified chaperonin ATPase assay, HTRF ADP detection, 30 min. activity change, % (no concentration beside the values), hits read low. 360,000 compounds, 0.3% hits; in the data active = activity change below about -30%; note: % is set by controls: 0 for no effect and ±100 for the full control effect
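TRiC (40 or 20 nM final, by batch activity) in 30 mM Tris pH 7.4, 100 mM KCl, 5 mM MgCl2, 1 mM DTT was treated with compound at 76 uM single dose, then 10 uM ATP, 30 min at 37 °C. ADP was read by HTRF Transcreener.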
GLP1R cytotox = cytotoxic in the GLP-1 receptor inverse agonist counter-screen; HEK293 cAMP-luciferase reporter cells, luminescence, 24 h; Potency, µM (titrated, usually from 38.3 µM), without a hit: at the top dose activity change, negative = inhibition, hits mostly inhibitors; 410,000 compounds, 0.13% hits; AID 624418;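 note: loss of luciferase light is scored as toxicity; potency is the fitted concentration of half-maximal effect; % is set by controls: 0 for no effect and ±100 for the full control effect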
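1536-well qHTS counterscreen of the MLSMR; 200 cells/uL, 12 h pre-incubation, 23 nL cpd, 24 h at 37 deg C 5% CO2, luciferase detection reagent, 12 min RT, luminescence. Inhibition = undesired.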
Mm-Cpn inhibitor = blocks the Methanococcus maripaludis chaperonin Mm-Cpn; purified Mm-Cpn ATPase, ADP Transcreener TR-FRET; Potency, µM (titrated, usually from 76.9 µM), without a hit: at the top dose activity, negative = inhibition, hits mostly inhibitors; 330,000 compounds, 0.031% hits; AID 504842; note: potency is the fitted concentration of half-maximal effect; % is set by controls: 0 for no effect and ±100 for the full control effect; nearly all actives have a fitted effect of over 80% in size
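TR-FRET (320 nm excitation; 590 and 665 nm emission) reports ADP made from 10 uM ATP by 25 nM enzyme; compounds were preincubated 10 min, reaction run 30 min, both at 37°C.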
GLP1R inv ag = acts as inverse agonist at human GLP-1 receptor; HEK293 GLP-1R CRE-luciferase, luminescence, 24 h; GLP-1R form is constitutively active; 410,000 compounds, 1.6% hits; Potency, µM (titrated, usually from 38.3 µM), for the others: at the top dose activity change, negative = inhibition, actives largely listed as inhibitors; note: potency is the fitted concentration of half-maximal effect; % is set by controls: 0 for no effect and ±100 for the full control effect; nearly all actives have a fitted effect of over 55% in size
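HEK293 cells stably co-expressing a cAMP-responsive luciferase reporter and constitutively active GLP-1R were seeded, incubated 12 h, then exposed to compounds for 24 h at 37 C. Luminescence was read 12 min after detection reagent; inverse agonists lower signal.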
uPA generation = cell surface uPA generation inhibition. 330,000 compounds, 0.31% hits. AID 540303. cell surface uPA generation assay, qHTS. Potency, µM (top dose mostly 38.3 µM), for the others: at the highest dose activity change, negative = inhibition, most hits filed as inhibitors; active = well fitted inhibition curve with a large enough effect; inconclusive = small, poorly fitted or top-dose-only effect; inactive = no such curve, though single readings can be large or run the other way; tested in mouse RAW 264.7 cells; note: potency is the fitted concentration of half-maximal effect; % is set by controls: 0 for no effect and ±100 for the full control effect; nearly all actives have a fitted effect of over 55% in size
An asterisk follows results filed as active; ? = inconclusive; nt = no result given. Unless noted, calls come from the whole dose curve; as a rule, active = well fitted curve in the direction sought with a large enough effect; inconclusive = small, poorly fitted or top-dose-only effect, or another doubt; inactive = no such curve, though single readings can be large; an effect the other way counts as inactive or inconclusive.

SMILES	GLP-1R agonist	CCT modulator	GLP1R cytotox	Mm-Cpn inhibitor	GLP1R inv ag	uPA generation
CCC(C)(C)C1CCc2[nH]nc(C(=O)N/N=C(\C)c3ccco3)c2C1 (centres undefined)	10%	-3	?	4%	?	-6%
COc1ccccc1-c1n[nH]nc1C1=CC(=O)C[C@H](c2ccc(F)cc2)C1	-2%	-3	1%	nt	-8%	nt
O=C(c1ccc([N+](=O)[O-])o1)N1CCc2ccccc2C1	-4%	0	-24%	0%	39%	7.1µM*
COc1ccc(S[C@@H](CCN2CC[C@H](NC(=O)OCc3ccccc3)CCC2=O)c2ccccc2)cc1	-3%	-2	-3%	2%	3.2µM*	-7%
Cc1cc(C)cc(C(=O)NCCCc2ccccc2)c1	-4%	0	-7%	-4%	11µM*	2%
CCCSc1cc(N2CCN(C)CC2)nc(-c2ccc(OC)cc2)n1	2%	1	-1%	-1%	8.9µM*	8%
COC(=O)CN1C(=O)C(C)(C)c2cc(S(=O)(=O)NCc3ccc(Cl)cc3)ccc21	nt	nt	-1%	nt	10%	nt
O=C(C[C@H]1C[C@H](C(=O)N2CCCCC2)[C@@]2(CCc3ccccc3)c3[nH]c4cc(-c5ccco5)ccc4c3CCN2C1=O)NCCC1=CCCCC1	-1%	-89*	8%	-2%	6%	2%
Cc1nc([N+](=O)[O-])cn1-c1ccc([N+](=O)[O-])cc1	6%	nt	nt	nt	nt	nt
Cc1cc(CC(C)C)n(-c2nc3ccccc3c(=O)n2OCc2ccccc2)n1	1%	-2	-15%	1%	7.1µM*	2%
C=CCNC(=O)c1ccc2c3n(nc2c1)-c1ccccc1CO3	-4%	-1	0%	-2%	?	1.4µM*
CCOc1ccc2nc(NC(=O)c3ccccc3)sc2c1	nt	nt	1%	nt	?	nt
CCOC(=O)C1(CCOc2ccccc2)CCN(Cc2cccc(OC)c2)CC1	12%	1	4%	nt	11µM*	-25%
COc1ccc(N(CCC(=O)Nc2ccccc2F)S(=O)(=O)c2ccc(C)cc2C)cc1	5%	2	-1%	1%	10µM*	2%
CC(C)(C)Cc1c(-c2ccc(F)cc2)nc2ccc(Cl)cn12	-5%	-21	?	nt	5.6µM*	nt
O=S(=O)(c1ccc2[nH]c3c(c2c1)CCCC3)N1CCCCC1	-1%	-73*	-26%	-1%	?	?
CC1CCN(CCNC(=O)C2CCN(S(=O)(=O)c3cccc4nsnc34)CC2)CC1	-3%	-2	-5%	3%	0%	-7%
CC(C)CCn1nnc2sc(-c3ccccc3)cc2c1=O	nt	nt	4%	nt	13%	nt
Cc1ccc(NC(=O)CN2C(=O)CSc3ccc(S(=O)(=O)N(C)C)cc32)cc1C	nt	nt	-4%	nt	-30%	nt
CCCc1ccc(C(=O)NNc2cc(Cl)ccc2Cl)cc1	0%	-1	-7%	1%	1.3µM*	-13%
O=C(NCc1ccccc1)C1CCN(S(=O)(=O)c2ccc3c(c2)CCCN3C(=O)C2CCC2)CC1	nt	nt	-6%	nt	-1%	nt
COc1ccc(CNC(=O)c2cccc(NC(=O)c3ccccc3)c2)cc1	17%	2	-8%	-2%	?	9%
C=CCn1c(NCc2cc(Cl)ccc2O)nc2ccccc21	4%	-1	-1%	0%	11µM*	1%
CCCC[C@@H]1CNC(=S)N1CC1CCCCC1	0%	0	-31%	3%	?	2%
CC(C)OCCCNc1nc(-c2ccccc2)nc2ccccc12	9%	-2	-26%	-12%	?	?
SMILES	GLP-1R agonist	CCT modulator	GLP1R cytotox	Mm-Cpn inhibitor	GLP1R inv ag	uPA generation
CCOC(=O)c1cc(C)n(CC2CCC(C(=O)Nc3ccc(C)cc3)CC2)c1C (centres undefined)	nt	nt	2%	nt	-1%	nt
COc1cccc(CNC(=O)CN2N=C(c3ccc(C)cc3)CCC2=O)c1	nt	nt	4%	nt	0%	nt
COc1cccc(N/C(SCc2ccccc2Cl)=C(/C#N)C(=O)NCc2cccs2)c1	-1%	2	12%	2%	-3%	-1%
CCOC(=O)c1ccc(N2C(=O)c3n[nH]c(-c4ccco4)c3C2c2ccc(OCC)cc2)cc1 (centres undefined)	nt	nt	-29%	nt	11µM*	nt
COc1cc(Br)cc(/C=N/NC(=O)Cc2ccc(C(F)(F)F)cc2[N+](=O)[O-])c1O	2%	-1	0.5µM*	3%	?	-10%
Cc1cccc(NC(=O)CSc2nc3ccccc3c3nc(CCn4cncc4C)nn23)c1	nt	nt	-3%	nt	?	nt
NC(=S)NN=C1CCCCCCCCC1	12%	0	4.5µM*	nt	2.8µM*	-2%
CN1CCC(N(C)C(=O)c2sc3cc(F)ccc3c2Cl)CC1	3%	-8	6%	-2%	7.1µM*	1%
COc1cc(OC)nc(-n2ncc(Br)c(Br)c2=O)n1	-5%	0	3.2µM*	-28%	?	?
Cn1cc(C(=O)C(=O)NCCc2ccccc2)c2ccccc21	13%	-51*	?	3%	?	3%
Cc1csc2nc(O)c(C(=O)NC3CCCCCC3)c(=O)n12	1%	-35*	-1%	-3%	?	0%
C[C@@H]1CCCCO[C@H](CN(C)Cc2ccc3c(c2)OCO3)[C@H](C)CN([C@@H](C)CO)C(=O)c2cc(NC(=O)c3ccccc3)ccc2O1	3%	-3	1%	nt	?	nt
Cc1cc(S(=O)(=O)N2CCN(c3ccc(F)cc3)CC2)c(C)s1	7%	-2	12%	0%	10µM*	-14%
COc1ccccc1CNC(=O)CN1C(=O)COc2ccc(S(=O)(=O)Nc3ccccc3)cc21	0%	nt	3%	nt	-22%	nt

Screening data: PubChem BioAssay, National Center for Advancing Translational Sciences (NCATS)
